Test results as given in PubChem BioAssay AID435022 (Sanford-Burnham Center for Chemical Genomics, 2010).
“And” between values parts separate entries of the source, which are not always exact repeats. Equal entries are not always repeated. In all, about 330,000 compounds went through this assay and about 1,100 (0.33%) were called active. This is one part of a sample in which actives are shown more often than they occur. No stated cut-off is given here; in the data, active means inhibition above about 35%; inactive means the rest. The source holds several records for some structures; these can differ, active in one and inactive in another.

Assay: lowers stimulated NF-kB luciferase signal in 697 B cells – cell-based, luminescence, uHTS, B-cell NF-kB inhibitor project, primary screen (AID 435022)
Settings: 697 B-cell NF-kB luciferase reporter, PMA/ionomycin, 16 h; at 4 µM; stronger effect = higher value

Structure (SMILES)	inhibition
COc1cc(NC(=O)C2CC(c3ccccc3O)=NO2)c(OC)cc1Cl (stereo not given)	10.9% (inactive)
Cc1cc(=O)oc2c(C(=O)c3ccccc3)c(OCC(N)=O)ccc12	-14.5% (inactive)
CCOC(=O)C1C(=O)NCC1c1ccccc1 (stereo not given)	12.8% (inactive)
NC(=O)CC(NC(=O)Cc1cccc2ccccc12)c1ccc(NCc2cc(F)ccc2F)c([N+](=O)[O-])c1 (stereo not given)	9.25% (inactive)
O=C(C1CCC1)N1CCc2cc(S(=O)(=O)NCc3cccnc3)ccc21	-30.3% (inactive)
COc1ccc(CNc2nc(NCc3ccc(OC)cc3)c3ncn(C4CCCC4)c3n2)cc1	-55.3% (inactive)
O=C(O)COc1ccc(-c2nccc(-c3cccs3)n2)cc1	73.8% (active)
CN1CCN(C(=O)CCc2nc(-c3ccc(Cl)cc3)no2)CC1	-2.08% (inactive)
CN1CCN(CCCCOc2ccccc2-c2ccccc2)CC1	-15% (inactive)
CCCCn1c(N)c(N(CCC(C)C)C(=O)COC(=O)c2ccc(CC)cc2)c(=O)[nH]c1=O	-5.34% (inactive)
Cn1c(=O)cc(SCC(=O)N2CCCC2)c2cc(Cl)ccc21	52.4% (active)
Cc1ccccc1-c1cc(C(=O)NCc2cccs2)n(CC2CC(c3cccnc3)=NO2)n1 (stereo not given)	-9.9% (inactive)
COc1ccc(C(=O)CSc2n[nH]c(N)n2)cc1	4.97% (inactive)
CCN1C(=O)[C@H]2[C@@H](c3ccc(C)cc3)N3C(=O)N(c4cccc(Br)c4)C(=O)[C@@]3(CC)[C@H]2C1=O	-2.44% (inactive)
COc1cccc(Oc2ccc(N)cc2)c1	-22.3% (inactive)
CCOC(=O)C1CCN(C(=O)CSc2cc(=O)n(C)c3ccccc23)CC1	25% (inactive)
O=c1[nH]c(-c2ccccc2)c(-c2ccccc2)[nH]1	35.4% (active)
O=C(CN1C(=O)c2ccccc2S1(=O)=O)N1CCc2ccccc21	62.7% (active)
CN1CC(c2ccccc2)C2(COc3ccccc3C2=O)C12C(=O)Nc1ccccc12 (stereo not given)	11.7% (inactive)
CCOc1ccc(C(=O)CCC(=O)NC2=NCCS2)cc1	21.2% (inactive)
O=C(Cc1ccccc1)N1CCN(S(=O)(=O)c2ccc([N+](=O)[O-])cc2)CC1	4.38% (inactive)
CCOC(=O)C1=C(O)/C(=C/c2cc(C)n(-c3ccccc3)c2C)N=C1C	-12.5% (inactive)
CN(C)S(=O)(=O)c1ccc(N2CCCC2)c(C(=O)Nc2ccc(Br)cc2F)c1	9.57% (inactive)

Structure (SMILES)	inhibition
Cc1cc(Nc2cc(N3CCN(C)CC3)nc(Sc3ccc(NC(=O)C4CC4)cc3)n2)n[nH]1	37% (active)
CC(C)(C)c1ccc(Oc2ccc(N)cc2)cc1	79% (active)
Cc1onc(-c2c(F)cccc2Cl)c1C(=O)OCC(=O)N1C(C)CCCC1C (stereo not given)	-2.55% (inactive)
Cc1cc(C(=O)CSc2nc(N)cc(=O)[nH]2)c(C)n1-c1cccc(F)c1	-32.2% (inactive)
O=S1(=O)N=C(N(CCO)/N=C/c2ccccc2F)c2ccccc21	11.3% (inactive)
O=C1/C(=C/c2ccc(F)cc2)SC(=S)N1CCCC(=O)N1CCCCC1CCO (stereo not given)	-3.3% (inactive)
O=C(O)CCn1c(Cc2ccccc2)nc2ccccc21	5.45% (inactive)
COc1ccc(CNC(=O)[C@@H]2CC=C[C@@H]3CCN(C4CC4)C(=O)[C@@H]32)cc1	37.2% (active)
CSc1ncccc1C(=O)OCc1ccc(Br)cc1	5.14% (inactive)
COc1ccc(C(=O)NC2CC(C)(C)Cc3c2cnn3-c2ccccc2C)o1 (stereo not given)	4.57% (inactive)
Cc1cccc(C(=O)Nc2ccc(CC(=O)O)cc2)c1	40.2% (active)
COC(=O)c1cc(OC)c(OC)cc1NC(=O)C1CCCO1 (stereo not given)	6.92% (inactive)
CC1(C)Oc2ccc3ccc(=O)oc3c2/C(=C/NCCO)C1=O	5.05% (inactive)
COc1ccc(C2C=C(c3ccc(Br)cc3)Nc3nc(NS(C)(=O)=O)nn32)cc1 (stereo not given)	8.48% (inactive)
CC(=O)c1nc(N2C(=O)C3CC=C(C)CC3C2=O)sc1C (stereo not given)	23.1% (inactive)
COc1ccc(OCC(=O)N2CCN(C(=O)c3cccs3)CC2)cc1	26.7% (inactive)
Cc1ccc(O)c(NC(=O)COc2cc(C)ccc2C)c1	40.5% (active)
O=C(Nc1ccc2c(c1)OCO2)c1ccc(N2C(=O)c3ccccc3C2=O)cc1	-7.07% (inactive)
COc1ccc(C(=O)n2nc(C)c(Br)c2C)cc1OC	-0.0717% (inactive)
CCOC(=O)Cc1cc(=O)[nH]c(=O)[nH]1	-9.76% (inactive)
COC(=O)Cn1c2ccc(C)cc2c2nc(C)sc21	20.4% (inactive)
Cn1c(-c2ccc(F)cc2)cc2onc(-c3ccccc3Cl)c2c1=O	-275% (inactive)
Cc1ccc(Cn2c(SCC(=O)N/N=C/c3ccccc3OCC(=O)O)nc3ccccc32)cc1	3.74% (inactive)

Structure (SMILES)	inhibition
CCOC(=O)CSC1=N/C(=C/c2ccc(-n3cncn3)cc2)C(=O)N1C(C)=O	6.08% (inactive)
Cc1ccnc2nc(C(=O)OCC(=O)N(CC(C)C)CC(C)C)nn12	6.38% (inactive)
O=C(COC(=O)c1ccc([N+](=O)[O-])cc1Cl)NC(=O)c1ccccc1	-5.46% (inactive)
Cc1ccc(-c2c[n+](CC(=O)Nc3ccccc3)c3n2CCC3)cc1	-7% (inactive)
CCCCC(CC)CNC(=O)C(=O)C1C(=O)Nc2ccccc21 (stereo not given)	13.5% (inactive)
OCCCNc1nccc(-c2cc(Nc3cccc(Cl)c3)ncn2)n1	67.2% (active)
CC1CN(C(=S)Nc2ccc(Br)cc2Cl)CC(C)O1 (stereo not given)	-8.08% (inactive)
CCOC(=O)C1CCN(C(=O)C2CCCN(S(=O)(=O)c3ccc(OC)c(Cl)c3)C2)CC1 (stereo not given)	-44.7% (inactive)
Cc1cc(C(F)(F)F)nc(SCC(=O)Nc2nccs2)n1	-18.2% (inactive)
CC1CCCCN1C(=O)Cn1c(=O)oc2cc(S(=O)(=O)N3CCCCC3)ccc21 (stereo not given)	4.87% (inactive)
Cn1nccc1C(=O)NC1CCCc2c1cnn2-c1ccccc1F (stereo not given)	62.7% (active)
Cc1cc2ccccc2n1CCC(=O)O	13.8% (inactive)
Cc1[nH]nc(SCC(=O)NCC(C)C)c1[N+](=O)[O-]	9.07% (inactive)
Cc1ccc(C)n1-c1ccncc1	8.79% (inactive)
COc1cc(F)c(C2=CC(=O)CC(C)(C)C2)cc1F	4.27% (inactive)
CCOc1ccc(NC(=O)CN(C)C(=O)c2cccc(S(=O)(=O)N3CCCC3)c2)cc1OCC	10.1% (inactive)
O=C(CN1C(=O)c2ccccc2S1(=O)=O)NC1CCCCC1	9.89% (inactive)
C/C(=N\Nc1nc(Nc2ccccc2)nc(N2CCOCC2)n1)c1cccs1	39.3% (active)
O=C(Nc1ccc2c(c1)OCO2)C1CC(c2c(F)cccc2Cl)=NO1 (stereo not given)	10.7% (inactive)
Cc1ccc(/C=C2/SC(=S)N(CCC(=O)NCCCN3CCOCC3)C2=O)cc1	-16.3% (inactive)
CC(C)C[C@@H](N)c1nnc(SCC(=O)c2ccc(Cl)cc2)o1	67.6% (active)
Cn1nccc1C(=O)NC1CCCc2c1cnn2-c1ccc(F)cc1F (stereo not given)	36.2% (active)
O=C(O)c1ccc(COc2c(F)c(F)cc(F)c2F)o1	4.23% (inactive)

Structure (SMILES)	inhibition
COc1ccc(CNC(=O)Cc2ccc(-c3ccccc3)cc2)cc1OC	8.2% (inactive)
CN=c1scc(-c2cc(OC)ccc2OC)n1/N=C/c1c(C)[nH]c2ccccc12	-18% (inactive)
CC(NCc1cccs1)C(=O)Nc1cc(Cl)cc(Cl)c1 (stereo not given)	7.31% (inactive)
CCC(C)(C(=O)Nc1ccccc1C)N(C(=O)CNC(C)=O)c1ccc(C)cc1 (stereo not given)	14.7% (inactive)
Cc1ccc(C(=O)C[n+]2cc(-c3ccccc3)n3c2CCCCC3)cc1	38.8% (active) and 16% (inactive)
Cc1ccc(C)c(NC(=O)CN(C)C(=O)COc2ccc3ccccc3c2)c1	1.04% (inactive)
CNC(=O)c1csc(Cc2c(Cl)sc3ccc(Cl)cc23)n1	-20.2% (inactive)
CC(=O)c1nc2ccccc2n1Cc1ccccc1	3.31% (inactive)
COc1ccc(CCNC(=S)N2CCN(S(=O)(=O)c3ccc(F)cc3)CC2)cc1	-1.95% (inactive)
COC(=O)c1ccccc1NC(=O)C1CC(=O)N(c2ccc(OC)cc2)C1 (stereo not given)	2.44% (inactive)
O=C(C1CCCN(S(=O)(=O)c2ccc([N+](=O)[O-])cc2)C1)N1CCCCC1 (stereo not given)	-4.88% (inactive)
C[C@@H]1O[C@@H](OC[C@H]2O[C@@H](Oc3c(-c4ccc(O)cc4)oc4cc(O)cc(O)c4c3=O)[C@H](O)[C@@H](O)[C@@H]2O)[C@H](O)[C@H](O)[C@H]1O	3.19% (inactive)
COc1cc2c(cc1OC)CN(C(=O)c1cc(=O)c3ccccc3o1)CC2	-14.7% (inactive)
CCN1/C(=C\c2ccc3ccccc3[n+]2CC)Sc2cc(C)ccc21	65% (active)
Cc1cccc(C(=O)Nc2ccc(C(=O)/C=C/c3cccs3)cc2)c1	6.21% (inactive)
CN(C)CCCn1c(SCCN2C(=O)c3ccccc3C2=O)nc2ccccc2c1=O	-8.89% (inactive)
Cc1cccc(Nc2nc(NCCO)nc(N3CCCC3)n2)c1	4.82% (inactive)
Cc1ccc(NC(=O)CSc2nnc(CNC(=O)c3ccccc3F)o2)cc1	0.808% (inactive)
OCCN1CCN(C(=S)c2ccc(-c3ccccc3)cc2)CC1	55.1% (active)
O=C(CN1CCN(c2ccc(O)cc2)CC1)NC1CCCc2ccccc21 (stereo not given)	6.1% (inactive)
O=C(Nc1ccccc1N1CCN(C(=O)c2ccccc2)CC1)c1ccco1	6.77% (inactive)
